The values that follow come from PubChem BioAssay (EPA / NIEHS).

Read-out in assay [1]: E-selectin (Homo sapiens) (UniProt P16581)
Kind of assay: BSK_SAg_Eselectin: BioMAP Diversity Plus: SAg Assay for Eselectin Biomarker Activity (AID 2283091). The settings on record: primary human HUVEC with PBMC; actives raise or lower the signal. The gist of the method: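 Cell-surface E-selectin is read by ELISA at 24 h in the SAg co-culture of HUVEC and PBMC. Curves are fitted in both directions relative to DMSO. Parallel SRB total-protein staining tracks overt toxicity.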

Read-out in assay [2]: Interleukin-8 (IL8), CXCL8 (gene 3576)
Kind of assay: BSK_SAg_IL8: BioMAP Diversity Plus: SAg Assay for Interleukin-8 (IL8) Biomarker Activity (AID 2283094). The settings on record: primary human HUVEC with PBMC; actives raise or lower the signal. The gist of the method: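 Human umbilical vein endothelial cells co-cultured with peripheral blood mononuclear cells; IL-8 measured by ELISA 24 h after chemical dosing. Bidirectional concentration-response fitting used DMSO as negative control and activity baseline.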

Assay [3] can be described thus: BSK_SAg_Proliferation: Cell Proliferation Assessment in the BioMAP Diversity Plus: SAg Assay (AID 2283095).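 Also: relative cell number as total protein by SRB absorbance in sub-confluent culture.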 To be noted: primary human HUVEC with PBMC. An outline of the steps: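 Human umbilical vein endothelial cells co-cultured with peripheral blood mononuclear cells; total protein measured by sulforhodamine B staining (0.1% SRB after 10% TCA fixation), absorbance at 560 nm, at 96 h. Bidirectional fit against DMSO baseline.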

The nature of assay [4]: BSK_SAg_SRB: Viability Assessment in the BioMAP Diversity Plus: SAg Assay (AID 2283096).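 Also: cells read one day after compound addition; hits may be either gain or loss of signal compared with DMSO.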 The settings on record: primary human HUVEC with PBMC. An outline of the steps: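 Endothelial/PBMC primary human co-culture; compound 24 h; fix 10% TCA, stain 0.1% SRB, A560; protein content as cytotoxicity proxy; bidirectional curve fit, DMSO = baseline.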
The target in assay [5] is human CYP2B6, CYP2B6 (gene 1555) (UniProt P20813). Kind of assay: NVS_ADME_hCYP2B6: NovaScreen (NVS) CYP450-related Enzyme Activity (ADME) Assay for human CYP2B6 (AID 2283101; active = hit-call score of the fitted dose curve at least 0.9, where 1 is the maximum). The gist of the method: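 Cell-free recombinant enzyme assay with a fluorogenic substrate; fluorescence intensity read 1 hour after dosing. Loss of signal relative to acetonitrile negative control indicates inhibition. Primary screen run in duplicate at 10 uM, actives then tested in concentration series.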
Chain of human CYP2B6, CYP2B6 (gene 1555) (P20813 whole entry, looked up): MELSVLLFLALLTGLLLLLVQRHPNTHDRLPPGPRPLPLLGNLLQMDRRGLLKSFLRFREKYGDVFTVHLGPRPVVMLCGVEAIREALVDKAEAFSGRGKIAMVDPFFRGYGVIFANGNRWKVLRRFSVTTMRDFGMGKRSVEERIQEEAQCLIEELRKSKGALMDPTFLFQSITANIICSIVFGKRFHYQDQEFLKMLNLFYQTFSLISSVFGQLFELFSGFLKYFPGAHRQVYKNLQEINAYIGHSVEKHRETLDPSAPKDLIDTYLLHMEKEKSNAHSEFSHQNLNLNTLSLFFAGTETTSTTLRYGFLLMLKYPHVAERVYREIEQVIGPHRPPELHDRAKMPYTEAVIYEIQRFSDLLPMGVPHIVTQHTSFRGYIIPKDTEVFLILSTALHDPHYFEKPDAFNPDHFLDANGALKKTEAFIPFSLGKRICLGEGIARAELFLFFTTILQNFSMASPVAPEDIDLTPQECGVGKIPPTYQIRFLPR

The target of assay [6] is Cytochrome P450 2C19 (Homo sapiens) (UniProt P33261). Kind of assay: NVS_ADME_hCYP2C19: NovaScreen (NVS) CYP450-related Enzyme Activity (ADME) Assay for human CYP2C19 (AID 2283113; active = hit-call score of the fitted dose curve at least 0.9, where 1 is the maximum;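 also: potency for inhibition seen as loss of fluorescent signal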). The gist of the method: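 Compounds first screened in duplicate at 10 uM, then confirmed in concentration series. Insect-cell-expressed human CYP2C19 turned over a fluorogenic substrate, and fluorescence was read after 1 h. Inhibition taken as signal loss relative to acetonitrile.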

Assay [7] addresses human CYP1A1, CYP1A1 (gene 1543) (UniProt P04798). Kind of assay: NVS_ADME_hCYP1A1: NovaScreen (NVS) CYP450-related Enzyme Activity (ADME) Assay for human CYP1A1 (AID 2283100; active = hit-call score of the fitted dose curve at least 0.9, where 1 is the maximum). An outline of the steps: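 Chemicals were first tested in duplicate at 10 uM, and those passing a 30% inhibition threshold were rerun as concentration series topping at 20 uM. Fluorescence read-out of recombinant enzyme turnover after 1 h, relative to acetonitrile.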

Assay [8] addresses human CYP2C9, CYP2C9 (gene 1559) (UniProt P11712). As to the kind of experiment: NVS_ADME_hCYP2C9: NovaScreen (NVS) CYP450-related Enzyme Activity (ADME) Assay for human CYP2C9 (AID 2283108; active = hit-call score of the fitted dose curve at least 0.9, where 1 is the maximum). An outline of the steps:
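Cell-free assay of recombinant human CYP2C9 produced in Sf9 cells, with enzyme activity read by fluorescence intensity 0.75 h after compound addition. Loss of signal versus an acetonitrile negative control indicates inhibition. Primary screen used 10 uM in duplicate; actives were retested in concentration series.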

The target of assay [9] is Cytochrome P450 3A4 (Homo sapiens) (UniProt P08684). Kind of assay: NVS_ADME_hCYP3A4: NovaScreen (NVS) CYP450-related Enzyme Activity (ADME) Assay for human CYP3A4 (AID 2283110; active = hit-call score of the fitted dose curve at least 0.9, where 1 is the maximum). The gist of the method:
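Cell-free assay using insect-cell-expressed human CYP3A4 with a fluorogenic substrate; fluorescence intensity was read 0.33 hour after dosing. Loss of signal relative to acetonitrile vehicle indicated inhibition. Primary single-concentration screen at 10 uM, in duplicate, then concentration series.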

Assay [10] in a line: BSK_SAg_PBMCCytotoxicity: PBMC Cytotoxicity Assessment in the BioMAP Diversity Plus: SAg Assay (AID 2283093).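 Also: PBMC viability measured as Alamar Blue reduction fluorescence at 546/580 nm; fitted both ways against DMSO so a hit may be loss or gain of signal.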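 As to AC50: PBMC superantigen activated with SEB plus TSST-1 one hour after compound addition.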 To be noted: primary human HUVEC with PBMC. The gist of the method: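 Human umbilical vein endothelial cells co-cultured with PBMC; PBMC (75,000/well) pre-treated with compound 1 h, then activated with SEB and TSST-1 (20 ng/mL final each) for 90 h. Alamar Blue added 6 h, fluorescence 546/580 nm; bidirectional fit versus DMSO.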

The target of assay [11] is human CYP1A2, CYP1A2 (gene 1544) (UniProt P05177). Kind of assay: NVS_ADME_hCYP1A2: NovaScreen (NVS) CYP450-related Enzyme Activity (ADME) Assay for human CYP1A2 (AID 2283102; active = hit-call score of the fitted dose curve at least 0.9, where 1 is the maximum;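 also: potency for inhibition since loss of fluorescence marks reduced CYP1A2 activity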). An outline of the steps: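 Enzyme activity of insect-cell-expressed human CYP1A2 measured by fluorescence 0.5 h after compound addition, relative to acetonitrile. Compounds first tested in duplicate at 10 uM, actives followed up in concentration series.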
Chain of human CYP1A2, CYP1A2 (gene 1544) (P05177 whole entry, looked up): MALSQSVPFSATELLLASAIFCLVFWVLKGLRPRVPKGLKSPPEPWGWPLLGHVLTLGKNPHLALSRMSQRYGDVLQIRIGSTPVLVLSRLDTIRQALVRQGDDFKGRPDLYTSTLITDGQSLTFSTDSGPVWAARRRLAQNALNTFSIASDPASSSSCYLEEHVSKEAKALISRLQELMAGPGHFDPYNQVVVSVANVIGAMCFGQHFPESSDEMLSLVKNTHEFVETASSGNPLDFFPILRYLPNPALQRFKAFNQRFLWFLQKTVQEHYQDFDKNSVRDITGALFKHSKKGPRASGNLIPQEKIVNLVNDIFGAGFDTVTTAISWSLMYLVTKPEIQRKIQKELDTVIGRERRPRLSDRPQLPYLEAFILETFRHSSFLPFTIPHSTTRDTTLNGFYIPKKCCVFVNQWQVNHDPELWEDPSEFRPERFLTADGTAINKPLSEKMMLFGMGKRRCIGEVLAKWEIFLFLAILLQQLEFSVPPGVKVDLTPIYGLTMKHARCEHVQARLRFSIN

Assay [12] concerns the target human CYP2D6, CYP2D6 (gene 1565) (UniProt P10635). As to the kind of experiment: NVS_ADME_hCYP2D6: NovaScreen (NVS) CYP450-related Enzyme Activity (ADME) Assay for human CYP2D6 (AID 2283107; active = hit-call score of the fitted dose curve at least 0.9, where 1 is the maximum). The gist of the method: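 Fluorescence readout of recombinant CYP2D6 (insect-cell derived) activity after 1 h incubation with test chemical. Acetonitrile served as baseline, loss-of-signal direction. Single-concentration duplicate screening at 10 uM preceded concentration-response retesting.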

In assay [13] the target is human CYP19A1, CYP19A1 (gene 1588) (UniProt P11511). As to the kind of experiment: NVS_ADME_hCYP19A1: NovaScreen (NVS) CYP450-related Enzyme Activity (ADME) Assay for human CYP19A1 (AID 2283098; active = hit-call score of the fitted dose curve at least 0.9, where 1 is the maximum;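 as to AC50: potency for inhibitors seen as loss of fluorescent enzyme signal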). An outline of the steps:
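Cell-free enzyme assay with recombinant protein and a specific fluorogenic substrate, read by fluorescence intensity 0.5 h after dosing. Primary screen ran in duplicate at 10 uM; actives were retested in concentration series. Loss of signal versus acetonitrile baseline.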

In assay [14] the target is human CYP4F12, CYP4F12 (gene 66002) (UniProt Q9HCS2). As to the kind of experiment: NVS_ADME_hCYP4F12: NovaScreen (NVS) CYP450-related Enzyme Activity (ADME) Assay for human CYP4F12 (AID 2283111; active = hit-call score of the fitted dose curve at least 0.9, where 1 is the maximum). The gist of the method:
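Cell-free fluorescence assay of recombinant human CYP4F12 activity on a specific substrate, read 0.5 h after dosing. Primary screen in duplicate at 10 uM, then concentration series for actives; loss of signal fitted against acetonitrile negative control.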

Assay [15] deals with human CYP2A6, CYP2A6 (gene 1548) (UniProt P11509). As to the kind of experiment: NVS_ADME_hCYP2A6: NovaScreen (NVS) CYP450-related Enzyme Activity (ADME) Assay for human CYP2A6 (AID 2283099; active = hit-call score of the fitted dose curve at least 0.9, where 1 is the maximum). The gist of the method: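 Compounds screened at 10 uM (duplicate) and, if active, titrated to a 20 uM top concentration against insect-cell-expressed CYP2A6. Loss of fluorescent product signal after 0.5 h, relative to acetonitrile baseline, indicates inhibition.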

The target of assay [16] is human CYP2C8, CYP2C8 (gene 1558) (UniProt P10632). Kind of assay: NVS_ADME_hCYP2C8: NovaScreen (NVS) CYP450-related Enzyme Activity (ADME) Assay for human CYP2C8 (AID 2283104). The gist of the method: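 Recombinant human CYP2C8 with fluorogenic substrate, 0.5 h, fluorescence intensity; signal loss fitted versus acetonitrile. Screened in duplicate at 10 uM, then actives run in concentration-response up to 20 uM.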

Where “and” joins values, the source holds several entries; their conditions need not be identical. Equal entries are not always repeated. Inconclusive results are not listed. Calls of active or inactive are those of the source. The calls were made as follows, unless noted: active = hit-call score of the fitted dose curve at least 0.9, where 1 is the maximum; inactive = score below 0.9.

Chain of human CYP19A1, CYP19A1 (gene 1588) (P11511 whole entry, looked up): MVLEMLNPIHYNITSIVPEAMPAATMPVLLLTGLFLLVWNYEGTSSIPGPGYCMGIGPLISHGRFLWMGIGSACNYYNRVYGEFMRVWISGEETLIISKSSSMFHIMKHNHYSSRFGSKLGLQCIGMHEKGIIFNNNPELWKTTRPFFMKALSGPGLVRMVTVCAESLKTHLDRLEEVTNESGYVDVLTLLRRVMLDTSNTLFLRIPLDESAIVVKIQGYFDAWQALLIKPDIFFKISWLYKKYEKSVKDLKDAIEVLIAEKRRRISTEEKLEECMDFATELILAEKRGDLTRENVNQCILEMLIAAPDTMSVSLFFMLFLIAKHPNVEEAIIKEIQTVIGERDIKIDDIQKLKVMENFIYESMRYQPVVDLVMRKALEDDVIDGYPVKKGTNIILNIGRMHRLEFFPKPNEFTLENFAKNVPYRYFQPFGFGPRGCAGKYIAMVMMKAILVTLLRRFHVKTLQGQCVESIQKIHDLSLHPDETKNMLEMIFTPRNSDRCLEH
Chain of E-selectin (Homo sapiens) (P16581 whole entry, looked up): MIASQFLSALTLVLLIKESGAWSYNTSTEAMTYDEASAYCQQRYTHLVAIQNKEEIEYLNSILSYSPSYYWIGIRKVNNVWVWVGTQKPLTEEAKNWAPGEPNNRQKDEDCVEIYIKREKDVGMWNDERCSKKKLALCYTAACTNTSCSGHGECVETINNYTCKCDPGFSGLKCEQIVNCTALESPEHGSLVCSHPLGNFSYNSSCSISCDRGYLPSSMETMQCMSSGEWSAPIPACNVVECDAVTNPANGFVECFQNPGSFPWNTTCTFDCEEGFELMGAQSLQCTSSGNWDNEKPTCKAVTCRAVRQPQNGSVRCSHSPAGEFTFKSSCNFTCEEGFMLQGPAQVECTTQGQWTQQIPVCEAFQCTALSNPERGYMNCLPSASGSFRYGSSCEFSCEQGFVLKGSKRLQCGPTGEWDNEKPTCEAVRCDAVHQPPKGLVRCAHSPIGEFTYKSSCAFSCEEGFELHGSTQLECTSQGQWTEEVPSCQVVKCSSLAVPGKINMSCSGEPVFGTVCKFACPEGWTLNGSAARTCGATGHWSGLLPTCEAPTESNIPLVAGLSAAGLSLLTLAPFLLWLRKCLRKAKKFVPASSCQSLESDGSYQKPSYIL
Chain of human CYP2C9, CYP2C9 (gene 1559) (P11712 whole entry, looked up): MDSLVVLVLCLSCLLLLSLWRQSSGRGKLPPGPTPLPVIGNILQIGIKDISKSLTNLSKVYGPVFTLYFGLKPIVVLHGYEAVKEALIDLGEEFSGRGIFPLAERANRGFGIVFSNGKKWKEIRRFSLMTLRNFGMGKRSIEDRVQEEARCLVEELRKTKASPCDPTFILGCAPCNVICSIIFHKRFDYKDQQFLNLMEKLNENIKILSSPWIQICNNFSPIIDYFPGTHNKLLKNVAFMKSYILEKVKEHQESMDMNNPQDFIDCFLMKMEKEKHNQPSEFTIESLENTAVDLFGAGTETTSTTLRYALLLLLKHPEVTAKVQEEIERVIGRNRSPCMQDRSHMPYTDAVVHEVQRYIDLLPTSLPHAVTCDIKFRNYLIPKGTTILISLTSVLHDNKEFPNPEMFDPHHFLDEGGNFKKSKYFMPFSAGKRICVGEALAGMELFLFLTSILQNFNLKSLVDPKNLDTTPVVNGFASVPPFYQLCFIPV
Chain of Cytochrome P450 3A4 (Homo sapiens) (P08684 whole entry, looked up): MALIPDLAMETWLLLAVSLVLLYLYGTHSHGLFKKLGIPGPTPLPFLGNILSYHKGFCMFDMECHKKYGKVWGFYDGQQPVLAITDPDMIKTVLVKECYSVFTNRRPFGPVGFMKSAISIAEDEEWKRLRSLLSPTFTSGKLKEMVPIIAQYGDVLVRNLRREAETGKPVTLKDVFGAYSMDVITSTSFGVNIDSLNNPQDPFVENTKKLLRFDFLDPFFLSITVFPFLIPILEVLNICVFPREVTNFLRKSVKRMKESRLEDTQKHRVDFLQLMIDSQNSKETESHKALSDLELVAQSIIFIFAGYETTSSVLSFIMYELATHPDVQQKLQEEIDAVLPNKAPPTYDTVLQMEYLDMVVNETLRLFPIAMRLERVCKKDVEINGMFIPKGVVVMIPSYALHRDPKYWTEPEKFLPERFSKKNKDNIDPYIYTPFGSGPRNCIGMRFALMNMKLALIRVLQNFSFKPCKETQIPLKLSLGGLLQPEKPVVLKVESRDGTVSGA
Chain of human CYP1A1, CYP1A1 (gene 1543) (P04798 whole entry, looked up): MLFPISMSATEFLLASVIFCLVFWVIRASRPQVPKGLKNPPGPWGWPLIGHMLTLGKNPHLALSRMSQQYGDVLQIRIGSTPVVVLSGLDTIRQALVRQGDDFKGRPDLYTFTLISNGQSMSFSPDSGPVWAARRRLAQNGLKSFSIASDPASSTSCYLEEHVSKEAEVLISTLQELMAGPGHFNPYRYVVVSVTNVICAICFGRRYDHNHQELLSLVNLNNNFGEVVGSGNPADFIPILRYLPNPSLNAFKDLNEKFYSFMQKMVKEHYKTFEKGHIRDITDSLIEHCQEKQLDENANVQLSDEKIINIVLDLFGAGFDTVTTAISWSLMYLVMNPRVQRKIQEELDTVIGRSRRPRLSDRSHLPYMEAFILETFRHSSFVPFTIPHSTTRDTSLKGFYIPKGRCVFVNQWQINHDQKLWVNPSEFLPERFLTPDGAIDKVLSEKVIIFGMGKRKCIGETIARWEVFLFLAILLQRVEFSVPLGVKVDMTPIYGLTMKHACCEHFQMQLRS
Chain of human CYP2D6, CYP2D6 (gene 1565) (P10635 whole entry, looked up): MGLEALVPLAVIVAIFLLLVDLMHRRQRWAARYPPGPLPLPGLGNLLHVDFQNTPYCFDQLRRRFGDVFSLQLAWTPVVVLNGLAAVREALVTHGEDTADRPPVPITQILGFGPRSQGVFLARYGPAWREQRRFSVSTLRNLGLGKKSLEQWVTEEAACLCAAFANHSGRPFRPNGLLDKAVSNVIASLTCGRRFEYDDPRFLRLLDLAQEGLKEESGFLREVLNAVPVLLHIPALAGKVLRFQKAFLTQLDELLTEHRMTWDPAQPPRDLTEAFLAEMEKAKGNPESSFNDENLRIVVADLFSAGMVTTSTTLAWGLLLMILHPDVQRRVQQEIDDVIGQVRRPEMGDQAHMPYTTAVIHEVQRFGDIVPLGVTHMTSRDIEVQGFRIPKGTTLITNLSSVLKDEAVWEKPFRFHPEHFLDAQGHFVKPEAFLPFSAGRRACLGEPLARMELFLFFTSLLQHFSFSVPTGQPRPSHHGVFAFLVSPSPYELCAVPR
Chain of human CYP4F12, CYP4F12 (gene 66002) (Q9HCS2 whole entry, looked up): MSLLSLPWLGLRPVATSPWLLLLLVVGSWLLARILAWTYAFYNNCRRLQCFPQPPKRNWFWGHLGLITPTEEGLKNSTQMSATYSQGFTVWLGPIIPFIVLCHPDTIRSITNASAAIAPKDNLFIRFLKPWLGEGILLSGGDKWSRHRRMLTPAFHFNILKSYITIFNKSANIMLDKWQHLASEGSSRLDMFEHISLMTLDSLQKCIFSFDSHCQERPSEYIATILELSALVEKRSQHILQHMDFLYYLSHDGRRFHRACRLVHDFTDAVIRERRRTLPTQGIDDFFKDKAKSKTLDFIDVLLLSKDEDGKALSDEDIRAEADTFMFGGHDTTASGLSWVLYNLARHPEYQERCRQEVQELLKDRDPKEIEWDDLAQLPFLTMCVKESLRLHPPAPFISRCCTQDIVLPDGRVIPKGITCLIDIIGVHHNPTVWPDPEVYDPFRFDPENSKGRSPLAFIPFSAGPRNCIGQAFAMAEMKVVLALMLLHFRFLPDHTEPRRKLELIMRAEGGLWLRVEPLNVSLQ

As for `ClC1=C(Cl)[C@]2(Cl)[C@@H]3[C@@H]4C[C@@H]([C@H]5O[C@@H]45)[C@@H]3[C@@]1(Cl)C2(Cl)Cl`, the result in [1] and in [2] was inactive. Also, the half-maximal activity concentration (AC50) – broadly, the concentration giving half of the maximal activity seen – in assay [3] was 20 µM (active); in assay [4], 20 µM (active); in assay [5] it was 3.88 µM (active); in assay [6] it was 3.57 µM (active).
Turning to `Nc1ccc(-c2ccc(N)cc2)cc1`, the result in assay [1], in assay [2], in [3] and in [4] was inactive. The AC50 is 3.1 µM (active) in assay [7], 10 µM (active) in assay [8] and 8.09 µM (active) in assay [6].
As for `CCC(C)(c1ccc(O)cc1)c1ccc(O)cc1`, the concentration at half-maximal activity (AC50) is 16.8 µM (active) in assay [1]; 16 µM (active) in [2]; 28.5 µM (active) in assay [3]; 4.81 µM (active) in assay [5]; 6.47 µM (active) in [8]; 4.4 µM (active) in assay [6]. The result in assay [4] and in [9] was inactive.
Regarding `O=C(O)C(F)(F)C(F)(F)C(F)(F)C(F)(F)C(F)(F)F`, the outcome in assay [1], in assay [2], in assay [3] and in assay [4] was inactive.
On to `CCNc1nc(NC(C)C)nc(SC)n1`, for which the outcome in assay [1], in assay [10], in assay [2], in [3] and in [4] was inactive. Further, the AC50 is 4.92 µM (active) in assay [11] and 4.91 µM (active) in assay [6].
Consider `CC(C)(c1ccccc1)c1ccc(O)cc1`, for which the AC50 in assay [1] was 33.5 µM (active); in assay [10] it was 31.5 µM (active); in assay [2], 30.9 µM (active); in assay [3], 34.2 µM (active); in [4], 30.4 µM (active); in assay [5] it was 7.47 µM (active). Also, the half-maximal activity concentration (AC50) in [8] was 10 µM (active). Further, the result in assay [12] and in [9] was inactive.
`CCOC(=O)C(O)(c1ccc(Cl)cc1)c1ccc(Cl)cc1`: the AC50 in assay [1] is 31.7 µM (active); in assay [10], 33.7 µM (active); in assay [2], 32.9 µM (active); in assay [3], 30.9 µM (active); in assay [4], 32.3 µM (active); in assay [6], 0.596 µM (active).
Consider `CC(C)C(=O)OCC(C)(C)C(OC(=O)C(C)C)C(C)C` (centres undefined), for which the outcome in [1], in [2], in assay [3] and in assay [4] was inactive. Moreover, the AC50 was 11.6 µM (active) in [13] and 6.26 µM (active) in assay [14].
Regarding `Cc1ccccc1[N+](=O)[O-]`, the result in assay [1], in assay [2], in assay [3] and in [4] was inactive.
In the case of `COc1ccc(O)c(C(C)(C)C)c1`, the result in assay [1], in [2], in assay [3], in [4], in assay [15] and in assay [5] was inactive. Also, the AC50 was 10 µM (active) in assay [8] and 12.1 µM (active) in assay [6].
Take `CCSC(=O)N(CC)C1CCCCC1`: the outcome in assay [1], in assay [2], in assay [3] and in assay [4] was inactive.
For `CCOP(=S)(OCC)SCSC(C)(C)C`, the half-maximal activity concentration (AC50) is 39 µM (active) in assay [1] and 28.8 µM (active) in [3]. Further, the result in assay [2] and in assay [4] was inactive.
For the compound `ClC1=C(Cl)[C@]2(Cl)[C@@H]3[C@@H](Cl)[C@H]4O[C@H]4[C@@H]3C1(Cl)C2(Cl)Cl`, the AC50 in assay [1] was 9.42 µM (active); in assay [3], 14.7 µM (active); in [4], 10.6 µM (active); in [5] it was 7.84 µM (active). In addition, the outcome in [2] and in [13] was inactive.
For the compound `NS(=O)(=O)C(F)(F)C(F)(F)C(F)(F)C(F)(F)C(F)(F)C(F)(F)C(F)(F)C(F)(F)F`, the AC50 in [1] was 20 µM (active) and 45.5 µM (active) and 49 µM (active); in [2] it was 31.8 µM (active) and 43.3 µM (active) and 44.3 µM (active); in [3], 32.2 µM (active) and 43.5 µM (active) and 51.1 µM (active); in assay [4], 27.6 µM (active) and 47.4 µM (active) and 44.9 µM (active); in assay [8], 1.97 µM (active).
As for `O=S(=O)(O)C(F)(F)C(F)(F)C(F)(F)C(F)(F)C(F)(F)C(F)(F)F`, the outcome in [1], in assay [10], in assay [2], in assay [3], in assay [4] and in [13] was inactive. Moreover, the AC50 is 9.34 µM (active) in assay [11] and 0.0791 µM (active) in assay [8].
Consider `CCC(C)(CC)c1cc(NC(=O)c2c(OC)cccc2OC)on1`, for which the result in assay [1], in assay [2], in assay [3], in assay [4] and in assay [16] was inactive. The AC50 in [8] is 2.79 µM (active); in [6], 5.05 µM (active).
